Among the data in PubChem BioAssay (NCATS) are max response values, retold here.

Where “and” joins values, the source holds several entries; their conditions need not be identical. Identical values can stand only once. Results filed as inconclusive are left out. A number with no mark means an inactive call. The call rests on the fitted dose curve; in most records, active means well fitted curve in the direction sought with a large enough effect; inconclusive means small, poorly fitted or top-dose-only effect, or another doubt; inactive means no such curve, though single readings can be large or run the other way.
On the % scale 0 is the no-effect control and ±100 the full control effect.

This assay is described as follows: qHTS Assay for Identifying Gametocytocidal Compounds (AID 743244).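 Further: actives lower the fluorescent signal which means gametocytes are killed.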 The note with it: P. falciparum 3D7 stage III-V gametocytes, alamarBlue, 72 h; max response: stronger effect = lower value. The essentials: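 Compounds are pinned into medium, gametocytes (stage III–V, 3D7, 20,000 cells/well) added, and plates held 72 h at 37 °C in 5% CO2. AlamarBlue follows for 24 h before fluorescence reading.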
(qHTS replaces the single test concentration by a dilution series.)
Regarding `O=C1C[C@@H]2OCC=C3CN4CC[C@]56c7ccccc7N1[C@H]5[C@H]2[C@H]3C[C@H]46` (tested in a mixture with another compound), the max response is 12.7% and 17.6%.

For `CCON=O`, the max response was -5.54%.

`CCC1(c2ccccc2)C(=O)NC(=O)N(C(=O)c2ccccc2)C1=O` (configuration not stated): the max response was -4.65%.

With `C[C@]12CC[C@H]3[C@@H](CCC4=C(Cl)C(=O)CC[C@@]43C)[C@@H]1CC[C@@H]2O`, the max response was -5.5%.

Consider `CCN(CC)CCO[C@H]1CC[C@@]2(C)C(=CC[C@@H]3[C@@H]2CC[C@]2(C)C(=O)CC[C@@H]32)C1`, for which the max response was -4.56%.

Take `O=C1OC2(c3cc(Br)c(O)cc3Oc3c2cc(Br)c(O)[c]3[Hg])c2ccccc21` (configuration not stated): the max response is -1.46%.

Take `C[C@]12CC[C@H]3[C@@H](CCC4=C(O)C(=O)CC[C@@H]43)[C@@H]1CC[C@@H]2OC(=O)CCC1CCCC1`: the max response is -3.51%.

For the molecule `OC[C@@H](O)[C@H]1O[C@@H]2O[C@@H](C(Cl)(Cl)Cl)O[C@@H]2[C@H]1O`, the max response was -7.25%.

As to `CN1c2ccccc2C(NCCCCCCC(=O)O)c2ccc(Cl)cc2S1(=O)=O` (configuration not stated), the max response was -8.42%.

For the molecule `CC(=O)OCC(=O)[C@H]1CC[C@H]2[C@@H]3CC[C@H]4C[C@H](O)CC[C@]4(C)[C@H]3C(=O)C[C@]12C`, the max response was 11.4%.

For `COC1=CC=C2[C@H]3Cc4ccc(OC)c5c4[C@@]2(CCN3C)[C@H]1O5`, the max response was 13.9%.

With `C#CC(C)(O)CC` (configuration not stated), the max response was 4.2%.
